Where “and” joins values, the source holds several entries; their conditions need not be identical. Equal entries are not always repeated. About 2,000 (36%) of roughly 5,500 compounds were called active. Inconclusive results (about 18%) are left out. Cut-off read from the data, not from the text of the source: active = normalized growth mostly below about 0.91 (no sharp cut-off); inconclusive = no clear call, values can overlap the other calls; inactive = mostly above about 0.92. The list shows a part of the results.
Experiment: chemical genetic growth profiling, strain panel (AID 1159580);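 note: tested at 20 µM; growth read once vehicle control cultures reached saturation at 30 °C; 1 = growth at the plate median or of vehicle wells; lower values mean less growth of the strain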
Settings: growth OD

Measured: normalized growth

CC(C)NCC(O)c1ccc(O)c(O)c1 (stereo not given)
inactive: S. cerevisiae deletion strains, locus YJR075W, strain HOC1, hits give low values 1.01 and 1.02 | S. cerevisiae deletion strains, locus YKL009W, strain mrt4, hits give low values 0.979 | S. cerevisiae deletion strains, locus YKL068W, hits give low values 0.994 | S. cerevisiae deletion strains, locus YKL085W, strain MDH1 (second series), hits give low values 0.994 | S. cerevisiae deletion strains, locus YKL085W, strain MDH1, hits give low values 0.994 | S. cerevisiae deletion strains, locus YKL160W, strain elf1, hits give low values 0.966 | S. cerevisiae deletion strains, locus YKL190W, strain CNB1, hits give low values 0.996 | S. cerevisiae deletion strains, locus YKR001C, strain vps1, hits give low values 0.985 | S. cerevisiae deletion strains, locus YKR026C, strain gcn3, hits give low values 0.991 | S. cerevisiae deletion strains, locus YKR091W, strain srl3, hits give low values 0.996 | S. cerevisiae deletion strains, locus YLL001W, strain dnm1, hits give low values 0.955 | S. cerevisiae deletion strains, locus YLL026W, hits give low values 0.997 | S. cerevisiae deletion strains, locus YLL041C, strain sdh2, hits give low values 0.99 | S. cerevisiae deletion strains, locus YLR027C, strain aat2, hits give low values 1 | S. cerevisiae deletion strains, locus YLR039C, strain RIC1, hits give low values 1.08 | S. cerevisiae deletion strains, locus YLR058C, strain SHM2, hits give low values 1.01 | S. cerevisiae deletion strains, locus YLR102C, strain apc9, hits give low values 1 | S. cerevisiae deletion strains, locus YLR113W, strain HOG1, hits give low values 0.97 | S. cerevisiae deletion strains, locus YLR221C, strain rsa3, hits give low values 0.949 | S. cerevisiae deletion strains, locus YLR258W, strain gsy2, hits give low values 0.979 | S. cerevisiae deletion strains, locus YLR262C, strain YPT6 (second series), hits give low values 0.954 | S. cerevisiae deletion strains, locus YLR262C, strain YPT6, hits give low values 1.01 | S. cerevisiae deletion strains, locus YLR268W, strain sec22, hits give low values 1 | S. cerevisiae deletion strains, locus YLR320W, strain mms22, hits give low values 0.962 | S. cerevisiae deletion strains, locus YLR330W, strain CHS5, hits give low values 1.02 | S. cerevisiae deletion strains, locus YLR342W, strain FKS1 (second series), hits give low values 1.01 | S. cerevisiae deletion strains, locus YLR342W, strain FKS1, hits give low values 0.991 | S. cerevisiae deletion strains, locus YLR357W, strain rsc2, hits give low values 0.959 | S. cerevisiae deletion strains, locus YLR370C, strain arc18, hits give low values 0.977 | S. cerevisiae deletion strains, locus YLR371W, strain rom2, hits give low values 0.998 | S. cerevisiae deletion strains, locus YLR384C, strain iki3, hits give low values 0.996 | S. cerevisiae deletion strains, locus YLR418C, strain cdc73, hits give low values 0.986 | S. cerevisiae deletion strains, locus YML016C, strain PPZ1, hits give low values 1.01 | S. cerevisiae deletion strains, locus YML032C, strain rad52, hits give low values 0.989 | S. cerevisiae deletion strains, locus YML120C, strain ndi1, hits give low values 0.966 | S. cerevisiae deletion strains, locus YML124C, strain tub3, hits give low values 1 | S. cerevisiae deletion strains, locus YMR058W, strain fet3, hits give low values 0.991 | S. cerevisiae deletion strains, locus YMR078C, strain ctf18, hits give low values 1.01 | S. cerevisiae deletion strains, locus YMR125W, strain sto1, hits give low values 0.98 | S. cerevisiae deletion strains, locus YMR129W, hits give low values 0.991 | S. cerevisiae deletion strains, locus YMR205C, strain PFK2, hits give low values 0.971 | S. cerevisiae deletion strains, locus YMR223W, strain ubp8, hits give low values 0.99 | S. cerevisiae deletion strains, locus YMR231W, strain pep5, hits give low values 0.999 | S. cerevisiae deletion strains, locus YMR307W, strain GAS1, hits give low values 0.937 and 1.01 | S. cerevisiae deletion strains, locus YNL067W, strain RPL9B, hits give low values 1.01 | S. cerevisiae deletion strains, locus YNL071W, strain lat1, hits give low values 0.995 | S. cerevisiae deletion strains, locus YNL128W, strain TEP1, hits give low values 0.973 | S. cerevisiae deletion strains, locus YNL153C, strain GIM3, hits give low values 1 | S. cerevisiae deletion strains, locus YNL175C, strain NOP13, hits give low values 1.01 and 0.97 | S. cerevisiae deletion strains, locus YNL183C, strain NPR1, hits give low values 0.957 | S. cerevisiae deletion strains, locus YNL197C, strain WHI3, hits give low values 1.02 and 0.975 | S. cerevisiae deletion strains, locus YNL209W, strain ssb2, hits give low values 0.989 | S. cerevisiae deletion strains, locus YNL224C, strain SQS1, hits give low values 1 and 0.985 | S. cerevisiae deletion strains, locus YNL233W, strain BNI4, hits give low values 1.01 | S. cerevisiae deletion strains, locus YNL248C, strain rpa49, hits give low values 0.981 | S. cerevisiae deletion strains, locus YNL250W, strain rad50, hits give low values 0.985 | S. cerevisiae deletion strains, locus YNL271C, strain bni1, hits give low values 1 | S. cerevisiae deletion strains, locus YNL298W, strain CLA4, hits give low values 0.998 | S. cerevisiae deletion strains, locus YNL307C, strain MCK1, hits give low values 0.998 | S. cerevisiae deletion strains, locus YNL322C, strain KRE1 (second series), hits give low values 0.988 | S. cerevisiae deletion strains, locus YNL322C, strain KRE1, hits give low values 1.01 and 1 | S. cerevisiae deletion strains, locus YNR049C, strain mso1, hits give low values 0.995 | S. cerevisiae deletion strains, locus YNR052C, strain pop2, hits give low values 1 | S. cerevisiae deletion strains, locus YOL006C, strain TOP1, hits give low values 1.01 | S. cerevisiae deletion strains, locus YOL012C, strain htz1 0.826 | S. cerevisiae deletion strains, locus YOL147C, strain pex11, hits give low values 1 | S. cerevisiae deletion strains, locus YOR001W, strain rrp6, hits give low values 0.991 | S. cerevisiae deletion strains, locus YOR061W, strain CKA2, hits give low values 1.01 | S. cerevisiae deletion strains, locus YOR069W, strain VPS5, hits give low values 1.01 | S. cerevisiae deletion strains, locus YOR070C, strain gyp1, hits give low values 0.985 | S. cerevisiae deletion strains, locus YOR080W, strain dia2, hits give low values 0.992 | S. cerevisiae deletion strains, locus YOR083W, strain WHI5 (second series), hits give low values 0.998 and 0.969 | S. cerevisiae deletion strains, locus YOR083W, strain WHI5, hits give low values 0.981 | S. cerevisiae deletion strains, locus YOR106W, strain vam3, hits give low values 0.953 | S. cerevisiae deletion strains, locus YOR136W, strain idh2, hits give low values 0.997 | S. cerevisiae deletion strains, locus YOR144C, strain elg1, hits give low values 1 | S. cerevisiae deletion strains, locus YOR184W, strain ser1, hits give low values 1.01 | S. cerevisiae deletion strains, locus YOR231W, strain MKK1, hits give low values 0.952 | S. cerevisiae deletion strains, locus YOR265W, strain rbl2, hits give low values 0.996 | S. cerevisiae deletion strains, locus YOR270C, strain vph1, hits give low values 0.995 | S. cerevisiae deletion strains, locus YOR290C, strain snf2, hits give low values 0.939 | S. cerevisiae deletion strains, locus YOR316C, strain cot1, hits give low values 1.01 | S. cerevisiae deletion strains, locus YPL051W, strain arl3, hits give low values 0.967 | S. cerevisiae deletion strains, locus YPL055C, strain LGE1, hits give low values 1.01 | S. cerevisiae deletion strains, locus YPL078C, strain atp4, hits give low values 0.983 | S. cerevisiae deletion strains, locus YPL106C, strain sse1, hits give low values 0.929 | S. cerevisiae deletion strains, locus YPL240C, strain hsp82, hits give low values 0.976 | S. cerevisiae deletion strains, locus YPL241C, strain CIN2, hits give low values 0.994 | S. cerevisiae deletion strains, locus YPL256C, strain CLN2, hits give low values 0.99 | S. cerevisiae deletion strains, locus YPR119W, strain clb2, hits give low values 0.995 | S. cerevisiae deletion strains, locus YPR141C, strain kar3, hits give low values 0.992 | S. cerevisiae deletion strains, locus YPR163C, strain tif3, hits give low values 0.999 | S. cerevisiae deletion strains, locus YPR167C, strain met16, hits give low values 0.997 | S. cerevisiae deletion strains, strain wtn01, hits give low values 0.993 | S. cerevisiae strains, strain wild type, hits give low values 0.994

— PubChem BioAssay AID1159580 (chemical genetic matrix, 2015)
